PubChem BioAssay (NCI)
Compounds without any hit were thinned out: in the full panel of roughly 83,000, 20% have a hit.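 A percent growth of 40 corresponds to 60% growth inhibition; 0 means no net growth; -100 means all cells died. Active threshold: below 10.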 Activity calls are given as the source filed them.

What was measured:
Assay in all cases: NCI-60 one-dose screen, 48 h (100 = growth as untreated, 0 = no growth, -100 = all killed)
Details in all cases: 10 µM
[1] = test system: T-47D breast
[2] = test system: BT-549 breast
[3] = test system: MDA-MB-435 melanoma
[4] = test system: SW-620 colon
[5] = test system: MCF7 breast
[6] = test system: HCT-116 colon
[7] = test system: HCC-2998 colon
[8] = test system: KM12 colon

Measured: growth

O=C1/C(=C/c2ccc(O)cc2)CSc2ccc(Cl)cc21
inactive: [1] 64.8% | [2] 81.9% | [3] 71.1% | [4] 27.9% | [5] 20.5% | [6] 31.2% | [7] 94.4% | [8] 35.1%

Brc1ccc(-c2cn3ccnc3c(-c3ccc(Br)cc3)n2)cc1
active: [3] 3.08%
inactive: [1] 37.2% | [2] 17.6% | [4] 25.4% | [5] 22% | [6] 30% | [7] 60.2% | [8] 34.6%

C=CCn1c(C)nc2cc(Nc3nc(Nc4ccc5nc(C)n(CC=C)c5c4)c4ccccc4n3)ccc21
active: [1] -60.3% | [2] -84% | [3] -76% | [4] -76.2% | [5] -89.3% | [6] -96.5% | [7] -96.1% | [8] -93.2%

N#Cc1c(-c2ccccc2)nc(SCC(=O)N2CCOCC2)[nH]c1=O
inactive: [1] 93.4% | [2] 88.2% | [3] 112% | [4] 106% | [5] 89.7% | [6] 99.9% | [7] 109% | [8] 114%

NC1CCC(Nc2nc(NCc3ccc(-c4ccccc4O)nc3)c3ncn(C4CCCC4)c3n2)CC1 (configuration not stated)
active: [1] -34.2% | [2] -28% | [3] -81.5% | [4] 0.393% | [5] -62.4% | [6] -55.8% | [7] -73.3% | [8] -16.2%

COC(=O)c1c(C)nc(Nc2nc3ccccc3s2)nc1-c1ccc(Cl)cc1Cl
inactive: [1] 105% | [2] 101% | [3] 111% | [4] 104% | [5] 78.5% | [6] 98.4% | [7] 108% | [8] 103%

c1ccc(CNc2nc(Nc3ccc(-c4nc5ccccc5[nH]4)cc3)c3cn[nH]c3n2)cc1
active: [1] -30.6% | [2] -24.8% | [3] -6.74% | [4] 7.33% | [5] 1.71% | [6] -54.5% | [7] -5.53% | [8] 9.4%

C[C@]12CC[C@H]3[C@@H](CC=C4C[C@@H](O)CC[C@@]43C)[C@@H]1CC[C@@H]2C(=O)C/C=N/O
inactive: [1] 77.2% | [2] 90.2% | [3] 97.1% | [4] 102% | [5] 95.6% | [6] 79.1% | [7] 94.1% | [8] 96.6%

O=C1CC[C@@H](C(=O)N[C@H]2CSSC[C@@H](C(=O)NCCc3ccccc3)NC(=O)[C@H](Cc3ccccc3)NC(=O)[C@@H]3CCCN3C(=O)[C@@H]3CCCN3C2=O)N1
inactive: [1] 25.3% | [2] 106% | [3] 109% | [4] 102% | [5] 95.8% | [6] 95.8% | [7] 94.3% | [8] 105%

CN(C)Cc1cccs1
inactive: [1] 83.9% | [2] 96.6% | [3] 118% | [4] 108% | [5] 103% | [6] 89% | [7] 96.6% | [8] 101%

NC1CCC(Nc2nc(NCc3ccc(-c4ccco4)nc3)c3ncn(C4CCCC4)c3n2)CC1 (configuration not stated)
inactive: [3] 11.4%
active: [1] -11.3% | [2] -25.7% | [4] 7.93% | [5] 1.09% | [6] 3.79% | [7] -19% | [8] 4.05%

Cc1ccc(NC(=O)/C=N/O)cc1C
inactive: [1] 76.4% | [2] 91.6% | [3] 96.5% | [4] 100% | [5] 61.5% | [6] 98.1% | [7] 116% | [8] 104%

Cc1ccccc1[P+](Cc1ccccc1)(c1ccccc1)c1ccccc1
active: [1] -3.4% | [3] 1% | [8] 8.7%
inactive: [2] 10.3% | [4] 30% | [5] 10.4% | [6] 12.7% | [7] 16.5%

COC(=O)[C@]12CC[C@@H](C)[C@H](C)[C@@H]1C1=CC[C@@H]3[C@@]4(C)C[C@@H](O)[C@H](O)[C@@](C)(CO)[C@@H]4[C@H](O)C[C@@]3(C)[C@]1(C)CC2
active: [1] -47.1% | [2] -66.1% | [3] -66.9% | [4] -54.1% | [5] -24.3% | [6] -82.3% | [7] -89.2% | [8] -74.2%

CCOC(=O)c1cc2c(n1Cc1cccc(OC)c1)-c1oncc1CC2
active: [3] -23.5%
inactive: [1] 38.9% | [2] 28.3% | [4] 23% | [5] 14.1% | [6] 14.9% | [7] 58.6% | [8] 32.5%

O=[N+]([O-])C1CC2C=CC1C2 (configuration not stated)
inactive: [1] 93% | [2] 97.3% | [3] 92.7% | [4] 103% | [5] 92.1% | [6] 107% | [7] 102% | [8] 104%

COc1ccc(S(=O)(=O)Nc2cc(/C=C\c3cc(OC)c(OC)c(OC)c3)ccc2OC)cc1
active: [3] -37.9% | [5] -9.99% | [6] 4.3% | [8] -5.35%
inactive: [1] 71.7% | [2] 26.9% | [4] 21.3% | [7] 16%

NC(=O)C1CCCN(Cc2c[nH]c3ccccc23)C1 (configuration not stated)
inactive: [1] 92.8% | [2] 105% | [3] 108% | [4] 99.5% | [5] 101% | [6] 103% | [7] 100% | [8] 102%

COc1ccc(-c2cc(=O)n(-c3nc4ccccc4[nH]3)[nH]2)cc1OC
inactive: [1] 94.5% | [2] 76.2% | [3] 50.6% | [4] 77.8% | [5] 74.4% | [6] 74.6% | [7] 102% | [8] 105%

Cc1cc(C(C)(C)CC(C)(C)C)ccc1OCCOCC[N+](C)(C)Cc1ccccc1
active: [1] 7.06% | [2] -99% | [3] -87% | [4] -80.6% | [5] -90.7% | [6] -97.4% | [7] -60.6% | [8] -92.5%

O=C(COc1ccc(-c2nc3ccccc3[nH]2)cc1)N=Nc1c(O)[nH]c2ccccc12
inactive: [1] 59% | [2] 106% | [3] 69.8% | [4] 85.6% | [5] 42.5% | [6] 40.9% | [7] 109% | [8] 58.2%

CCc1ccc(-c2nnc(COc3ccc(-c4nc5ccccc5[nH]4)cc3OC)o2)cc1
inactive: [1] 87.9% | [2] 51.7% | [3] 56.7% | [4] 58.1% | [5] 33.5% | [6] 28.9% | [7] 81.6% | [8] 58%

O=C1CC[C@@H](C(=O)N[C@H]2CSSC[C@@H](C(=O)N/C=C/c3ccc(O)cc3)NC(=O)[C@H](Cc3ccccc3)NC(=O)[C@@H]3CCCN3C(=O)[C@@H]3CCCN3C2=O)N1
inactive: [1] 78.3% | [2] 120% | [3] 104% | [4] 97.2% | [5] 96.8% | [6] 99.7% | [7] 98.9% | [8] 97.9%

COc1cccc(C(=O)NNc2nc(N3CCOCC3)nc(N3CCN(C(c4ccccc4)c4ccccc4)CC3)n2)c1
inactive: [1] 59.2% | [2] 87.9% | [3] 96.8% | [4] 96.5% | [5] 79.8% | [6] 85.4% | [7] 100% | [8] 77.7%

CCCc1c(C)nc2scc(-c3ccc(Cl)cc3)n2c1=O
inactive: [1] 86.5% | [2] 98.3% | [3] 108% | [4] 109% | [5] 95.2% | [6] 99.1% | [7] 106% | [8] 98.2%

COc1ccc2oc(=O)cc(C3c4ccc([nH]4)C(c4cc(=O)oc5ccc(OC)cc45)c4ccc([nH]4)C(c4cc(=O)oc5ccc(OC)cc45)c4ccc([nH]4)C(c4cc(=O)oc5ccc(OC)cc45)c4ccc3[nH]4)c2c1 (configuration not stated)
active: [1] -28.7% | [2] -73.8% | [3] 1.62% | [4] -64.1% | [5] -29.7% | [6] -70.4% | [8] 1.11%
inactive: [7] 30.5%

CCCCCCCCCCCCc1ccc(C(=O)/C=C/C(=O)O)cc1
active: [4] -23.1% | [5] -5.2% | [6] -61.3%
inactive: [1] 11.6% | [2] 45% | [3] 109% | [7] 76.2% | [8] 97.7%

CCCCCCCOc1cccc(/C=C2/C(=O)N=C3SCCCN32)c1
inactive: [2] 51.3% | [3] 56.4% | [4] 76.6% | [5] 29.4% | [6] 39.9% | [7] 95.8% | [8] 75.2%
active: [1] 0.89%

O=C1NN(c2ccccc2)C(c2cccnc2)=N/C1=C\c1cccnc1
inactive: [1] 96.7% | [2] 101% | [3] 92.4% | [4] 110% | [5] 92.1% | [6] 91.9% | [7] 99% | [8] 95%
